Assay [1] can be described thus: stimulators of insulin release from INS-1E, primary screen, cell-based, 5 mM glucose, NPC library (AID 1117329). The following applies: rat INS-1E insulin secretion, at 10 µM, stronger effect = higher value.
Assay [2] in a line: growth inhibition of GSK3B-pretreated HCT116 cells – cell-based, CellTiter-Glo, 0.2 to 20 µM (AID 1117336;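 active = compounds lowering colon cancer cell viability after pretreatment blocking the GSK3B kinase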). The following applies: HCT116 viability after GSK3B inhibitor, at 20 µM, stronger effect = higher value.
Assay [3] is described as follows: inhibition of endothelial tube formation, primary screen, imaging, VEGF stimulated, CD31 staining, tube area, NPC library (AID 1117340;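 active = compound that reduces growth-factor-driven endothelial tube area in a mixed cell culture, no cutoff stated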). The following applies: VEGF-stimulated ADSC/ECFC co-culture, at 10 µM, stronger effect = higher value.
A short description of assay [4]: glucagon-like peptide 1 release enhancers, primary assay, NCI-H716 cell line, NPC library (AID 1117341;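 active = compound raises GLP1 secretion from the human gut endocrine cells, with no numeric limit stated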). The settings on record: NCI-H716 cells, at 10 µM, stronger effect = higher value.
Assay [5] can be described thus: HCT116 colon cancer cell growth inhibition, primary screen, CellTiter-Glo luminescence, NPC library (AID 1117342;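 active = compounds that lower survival of HCT116 colon cancer cells in the luminescence readout, no numeric limit stated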). The settings on record: at 20 µM (top of the series). A general note: In ATP-based viability assays light output follows the ATP content of the culture.
Assay [6] is described as follows: CellTiter-Glo luminescent readout of SW480 viability loss, NPC library primary (AID 1117343;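 active = compounds that lower viability of the colon cancer cells in the luminescence readout, with no numeric limit stated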). The following applies: CellTiter-Glo luminescence; at 20 µM (top of the series).
Assay [7] in a line: decreased DLD-1 cellular survival, CellTiter-Glo luminescent readout, NPC compound collection, primary HTS (AID 1117346;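 active = compounds that lower survival of DLD-1 colon cancer cells in the luminescence readout, no cutoff given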). The following applies: DLD-1 viability, CellTiter-Glo luminescence; at 20 µM (top of the series).
A short description of assay [8]: differential killing of epithelial or mesenchymal cells, primary screen, imaging, PC-3E GFP, TEM4-18 mCherry, co-culture (AID 1345086;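 active = compounds killing one labelled cell type while sparing the other, by normalised counts and ratio limits, not self-fluorescent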;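 as to all read-outs here: cells exposed to compound for 72 h before imaging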;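 as to red/green cell ratio (normalised): normalised mesenchymal count divided by normalised epithelial count so high means epithelial killing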). The settings on record: imaging cell counts, at 1 µM; for red/green cell ratio (normalised): actives lie on both sides, counts scaled to control wells, 1 = unselective.
Assay [9] can be described thus: growth inhibition of DIPG glioma cells, dose response, cell-based, SU-DIPG-XVII, MIPE5.0, CellTiter-Glo, qHTS (AID 1347060; cut-off not given, nearly all actives have AC50 up to about 26 µM;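 as to AC50: cells exposed to compound for 48 hours before viability readout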). The settings on record: SU-DIPG-XVII viability, CellTiter-Glo ATP luminescence.
Assay [10] is described as follows: growth inhibition of DIPG glioma cells, dose response, cell-based, SU-DIPG-XIII, MIPE4.0, CellTiter-Glo, qHTS (AID 1347061; cut-off not given, nearly all actives have AC50 up to about 37 µM;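 also: cells exposed to compound for 48 hours before readout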). The following applies: SU-DIPG-XIII viability, CellTiter-Glo ATP luminescence.
Assay [11] can be described thus: growth inhibition of DIPG glioma cells, dose response, cell-based, JHH-DIPG-1, MIPE4.0, CellTiter-Glo, qHTS (AID 1347062; cut-off not given, nearly all actives have AC50 up to about 27 µM). The settings on record: JHH-DIPG-1 viability, CellTiter-Glo ATP luminescence.
A short description of assay [12]: growth inhibition of DIPG glioma cells, dose response, cell-based, SU-DIPG-XIII, MIPE5.0, CellTiter-Glo, qHTS (AID 1347064; cut-off not given, nearly all actives have AC50 up to about 23 µM;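 as to AC50: cells exposed to compound for 48 hours before the viability read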). The settings on record: SU-DIPG-XIII viability, CellTiter-Glo ATP luminescence.
Assay [13] deals with Aerobactin synthetase IucA (Klebsiella pneumoniae). In words: IucA aerobactin synthetase inhibitors, biochemical, Tocris library, absorbance (AID 1345561; call rule not given here;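 also: 100% = enzyme without compound and 0% = no enzyme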). The settings on record: purified IucA enzyme assay, absorbance (OD) read-out; stronger effect = lower value;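 tested at 8 µM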.
Assay [14] is described as follows: growth inhibition of DIPG glioma cells, dose response, cell-based, SU-DIPG-IV, MIPE4.0, CellTiter-Glo, qHTS (AID 1347063; cut-off not given, nearly all actives have AC50 up to about 30 µM;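 also: compound exposure lasted 48 hours before the viability readout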). The following applies: SU-DIPG-IV viability, CellTiter-Glo ATP luminescence.
[15] abbreviates: measured here: epithelial PC-3E GFP cell survival.
[16] abbreviates: measured here: mesenchymal TEM4-18 mCherry cell survival.

This is an account of results in PubChem BioAssay.

Each structure is given as a SMILES string. Records with an inconclusive call do not appear. The source made the active and inactive calls.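 The calls were made as follows, unless noted: active = compound raises insulin release from rat beta cells at 5 mM glucose, no numeric limit stated; inactive = the rest.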

For `CCC(C)n1ncn(-c2ccc(N3CCN(c4ccc(OC[C@H]5CO[C@](Cn6cncn6)(c6ccc(Cl)cc6Cl)O5)cc4)CC3)cc2)c1=O` (some centres undefined), the insulin secretion stimulation in [1] was 0.4% (inactive). The viability decrease in assay [2] was 68.8% (active). Further, the tube area decrease in assay [3] was 96.5% (active). Besides, the GLP1 secretion stimulation in assay [4] is 2.2% (inactive). Besides, in assay [5], the inhibition of viability was 75.3% (active). Further, the viability decrease (inhibition) in assay [6] was 112% (active); in [7], 40.6% (inactive). The red/green cell ratio (normalised) in [8] was 0.8 (inactive). Also, the normalised cell number was 1.27 in [8] (setting [15]) and 1.01 in assay [8] (setting [16]). In addition, the result in [9], in assay [10] and in [11] was inactive.
With `CC1(C)O[C@@H]2C[C@H]3[C@@H]4C[C@H](F)C5=CC(=O)C=C[C@]5(C)[C@@]4(F)[C@@H](O)C[C@]3(C)[C@]2(C(=O)CO)O1`, the insulin secretion stimulation in assay [1] is 0.7% (inactive). The viability decrease in [2] was -12.2% (inactive). In addition, the tube area decrease in assay [3] is 14.7% (inactive). Further, in assay [4], the GLP1 secretion stimulation is -0.6% (inactive). In assay [5], the inhibition of viability is 19.8% (inactive). In addition, the viability decrease (inhibition) in assay [6] is 1.8% (active); in assay [7], 24.1% (inactive). Besides, the result in [9], in assay [10], in assay [11] and in assay [12] was inactive.
With `COc1cc(C(=O)OCCCN2CCCN(CCCOC(=O)c3cc(OC)c(OC)c(OC)c3)CC2)cc(OC)c1OC`, in assay [1], the insulin secretion stimulation is 79.2% (active). Also, the viability decrease in assay [2] was 38.2% (inactive). In assay [3], the tube area decrease was 4.6% (inactive). Also, in assay [4], the GLP1 secretion stimulation is 7.5% (inactive). In addition, the inhibition of viability in assay [5] was 77.6% (active). The viability decrease (inhibition) in assay [6] was 92.3% (active); in assay [7] it was 24% (inactive). In assay [8], the red/green cell ratio (normalised) is 1.21 (inactive). For the same molecule, the normalised cell number in assay [8] (setting [15]) came out at 0.76; in assay [8] (setting [16]), 0.92. In addition, the remaining activity (as a rule, the signal under treatment as a percentage of the control signal) in [13] was 90.6% (inactive).
Turning to `CCCCN(CCCC)CCC(O)c1cc2c(Cl)cc(Cl)cc2c2cc(C(F)(F)F)ccc12` (centres undefined), the insulin secretion stimulation in assay [1] was 0.4% (inactive). The viability decrease in assay [2] is 99.2% (active). In [3], the tube area decrease was 96.1% (active). Further, the GLP1 secretion stimulation in [4] is -0.7% (inactive). Further, the inhibition of viability in assay [5] is 105% (active). The viability decrease (inhibition) in assay [6] was 131% (active); in assay [7] it was 100% (active). Besides, in [8], the red/green cell ratio (normalised) is 1.18 (inactive). Further, the normalised cell number came out at 1.03 in assay [8] (setting [15]) and 1.22 in assay [8] (setting [16]). In addition, the AC50 (in general, the concentration at which the activity in the assay is half-maximal) in assay [9] is 26.3 µM (active); in assay [14] it was 20.9 µM (active); in assay [12], 16.6 µM (active). Besides, in [10], the outcome was inactive.
With `NS(=O)(=O)c1cc2c(cc1Cl)NC(C1CC3C=CC1C3)NS2(=O)=O` (centres undefined), the insulin secretion stimulation in [1] was -1% (inactive). Moreover, the viability decrease in assay [2] is -17% (inactive). Further, in assay [3], the tube area decrease is 2.9% (inactive). Further, in assay [4], the GLP1 secretion stimulation is -2.5% (inactive). For the same molecule, in assay [5], the inhibition of viability was -8.27% (inactive). For the same molecule, the viability decrease (inhibition) in assay [6] was 8.9% (inactive); in assay [7], -15.4% (inactive). Also, the red/green cell ratio (normalised) in [8] was 1.29 (inactive). Moreover, the normalised cell number in [8] (setting [15]) was 0.95; in assay [8] (setting [16]), 1.23. Also, the remaining activity in assay [13] is 94.1% (inactive).
As to `O=P(O)(O)C(O)(Cc1cccnc1)P(=O)(O)O`, the insulin secretion stimulation in [1] was -1.8% (inactive). For the same molecule, the viability decrease in [2] was 5.7% (inactive). The tube area decrease in assay [3] was 18.1% (inactive). The GLP1 secretion stimulation in assay [4] was 0.1% (inactive). Moreover, the inhibition of viability in assay [5] was 5.33% (inactive). Further, the viability decrease (inhibition) in [6] is -18.5% (inactive); in assay [7], -4.9% (inactive). Also, the red/green cell ratio (normalised) in assay [8] was 0.63 (inactive). In addition, the normalised cell number in assay [8] (setting [15]) came to 1.37; in assay [8] (setting [16]), 0.87. Also, the call in assay [9], in assay [10], in [11] and in [12] was inactive.
With `CCC(=O)O[C@]1(C(=O)SCF)[C@H](C)C[C@H]2[C@@H]3C[C@H](F)C4=CC(=O)C=C[C@]4(C)[C@@]3(F)[C@@H](O)C[C@@]21C`, the insulin secretion stimulation in [1] was 0.4% (inactive). The viability decrease in [2] was -30.2% (inactive). Moreover, in [3], the tube area decrease is -19.4% (inactive). Besides, the GLP1 secretion stimulation in [4] is 9.8% (inactive). The inhibition of viability in assay [5] is 6.27% (inactive). For the same molecule, the viability decrease (inhibition) is 39.6% (inactive) in assay [6] and -7.2% (inactive) in [7]. In addition, in [13], the remaining activity is 125% (inactive). The outcome in [9], in assay [11] and in [14] was inactive.
Consider `NC(N)=NC(=O)Cc1c(Cl)cccc1Cl`, for which the insulin secretion stimulation in assay [1] was -2.2% (inactive). Also, in assay [2], the viability decrease is 16.7% (inactive). Besides, in assay [3], the tube area decrease is 11.5% (inactive). For the same molecule, the GLP1 secretion stimulation in [4] was -3% (inactive). Besides, in assay [5], the inhibition of viability is 68.9% (active). For the same molecule, the viability decrease (inhibition) in assay [6] was 34.1% (inactive); in assay [7] it was 29% (inactive). Further, the red/green cell ratio (normalised) in assay [8] was 0.93 (inactive). Moreover, the normalised cell number is 1.04 in assay [8] (setting [15]) and 0.96 in assay [8] (setting [16]). Moreover, the remaining activity in assay [13] is 114% (inactive).
Regarding `CC(C)(C)NC(=O)[C@H]1CC[C@H]2[C@@H]3CC[C@H]4NC(=O)C=C[C@]4(C)[C@H]3CC[C@]12C`, the insulin secretion stimulation in assay [1] was 0.6% (inactive). In addition, the viability decrease in assay [2] was 5.3% (inactive). In addition, in assay [3], the tube area decrease is 8.2% (inactive). The GLP1 secretion stimulation in assay [4] was 6.1% (inactive). In addition, the inhibition of viability in [5] is 5.67% (inactive). In addition, the viability decrease (inhibition) in assay [6] is 7.4% (inactive); in [7] it was -4% (inactive). The outcome in assay [9] was inactive. Further, the AC50 in assay [10] was 11.8 µM (active).
For `C#C[C@]1(O)CC[C@H]2[C@@H]3[C@H](C)CC4=C(CCC(=O)C4)[C@H]3CC[C@@]21C`, the insulin secretion stimulation in assay [1] was -2.8% (inactive). In [2], the viability decrease was 45.5% (inactive). In addition, the tube area decrease in assay [3] is -5.2% (inactive). For the same molecule, in assay [4], the GLP1 secretion stimulation was 4.4% (inactive). Besides, in assay [5], the inhibition of viability is -14.3% (inactive). In addition, the figures for the viability decrease (inhibition) in assay [6] and in assay [7] were 109% (active) and 79.8% (active), respectively. Moreover, the call in assay [12] was inactive.
With `CCCCNc1c(C(=O)OCC)c(C)nc2c1cnn2CC`, in assay [1], the insulin secretion stimulation is 6.8% (inactive). In assay [2], the viability decrease is 93.3% (active). Also, the tube area decrease in [3] is 10.7% (inactive). In addition, in [4], the GLP1 secretion stimulation is 3.7% (inactive). Besides, in [5], the inhibition of viability is 94.4% (active). For the same molecule, the viability decrease (inhibition) in [6] was 124% (active); in assay [7], 78.4% (active). Moreover, the red/green cell ratio (normalised) in assay [8] was 1.16 (inactive). Also, the normalised cell number in assay [8] (setting [15]) turned out to be 0.85; in [8] (setting [16]) it was 0.98. In addition, the remaining activity in [13] was 94.8% (inactive).
As to `C[n+]1c2cc(N)ccc2cc2ccc(N)cc21` (tested in a mixture with another compound), the insulin secretion stimulation in [1] is 0.4% (inactive). In addition, the viability decrease in assay [2] is 70.5% (active). Further, the tube area decrease in assay [3] was -105% (inactive). For the same molecule, the GLP1 secretion stimulation in [4] is 5.7% (inactive). Further, the inhibition of viability in assay [5] is 83.8% (active). Moreover, the viability decrease (inhibition) in [6] is 68.8% (active); in assay [7], 95.2% (active). In addition, the red/green cell ratio (normalised) in [8] is 0.5 (inactive). In addition, the normalised cell number in assay [8] (setting [15]) came out at 0.56; in assay [8] (setting [16]) it was 0.28.
